According to PubChem BioAssay (NCI):
The panel holds about 83,000 compounds, 20% with a hit somewhere; the sample as a whole holds those more often.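 The endpoint reported here, percent growth, reads 100 for growth as untreated, 0 for no net growth and -100 for all cells dead.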 The source made the active and inactive calls. Rule for the calls: active = growth percent below 10; inactive = the rest.

Assays:
Assay in all cases: NCI-60 one-dose screen, 48 h (100 = growth as untreated, 0 = no growth, -100 = all killed)
Settings in all cases: 10 µM unless noted
EKVX NSCLC = tested on: EKVX NSCLC
SN12C renal = tested on: SN12C renal
UO-31 renal = tested on: UO-31 renal
TK-10 renal = tested on: TK-10 renal
ACHN renal = tested on: ACHN renal
CAKI-1 renal = tested on: CAKI-1 renal
A498 renal = tested on: A498 renal
CCRF-CEM leukemia = tested on: CCRF-CEM leukemia
MOLT-4 leukemia = tested on: MOLT-4 leukemia
SR leukemia = tested on: SR leukemia

Measured: growth

COc1ccc(/C=C/C(=O)c2ccc(NC(=O)CSc3nnc(-c4ccc5nc(-c6ccc(Cl)cc6)[nH]c5c4)o3)cc2)cc1
inactive: EKVX NSCLC 103% | SN12C renal 93.4% | UO-31 renal 87.5% | TK-10 renal 136% | ACHN renal 102% | CAKI-1 renal 97.4% | A498 renal 111% | CCRF-CEM leukemia 59.9% | MOLT-4 leukemia 64.4% | SR leukemia 80.5%

COc1ccc(-c2nc3ccc(-c4nnc(SCC(=O)Nc5ccc(C(=O)/C=C/c6ccc(Cl)cc6)cc5)o4)cc3[nH]2)cc1OC
inactive: EKVX NSCLC 91.9% | SN12C renal 94.9% | UO-31 renal 87% | TK-10 renal 134% | ACHN renal 94.3% | CAKI-1 renal 100% | A498 renal 100% | CCRF-CEM leukemia 100% | MOLT-4 leukemia 75.8% | SR leukemia 73%

Cc1c(Nc2nnc(SCC(=O)Nc3sc4c(c3C#N)CCCC4)s2)c(=O)n(-c2ccccc2)n1C
inactive: EKVX NSCLC 97.4% | SN12C renal 106% | UO-31 renal 97.3% | TK-10 renal 135% | ACHN renal 100% | CAKI-1 renal 110% | A498 renal 109% | CCRF-CEM leukemia 99.4% | MOLT-4 leukemia 92.7% | SR leukemia 98.5%

Cc1ccc(/C=C/c2nn3c(-c4ccco4)nnc3s2)cc1C
inactive: EKVX NSCLC 82.8% | SN12C renal 90.8% | UO-31 renal 80.8% | TK-10 renal 116% | ACHN renal 102% | CAKI-1 renal 90.8% | A498 renal 87% | CCRF-CEM leukemia 104% | MOLT-4 leukemia 97.8% | SR leukemia 90.1%

N#Cc1nc(-c2ccccc2)oc1N1CCC(CO)C1 (stereo not given)
inactive: EKVX NSCLC 77.4% | SN12C renal 97.1% | UO-31 renal 88.7% | TK-10 renal 104% | ACHN renal 105% | CAKI-1 renal 90.2% | A498 renal 76.4% | CCRF-CEM leukemia 105% | MOLT-4 leukemia 108% | SR leukemia 110%

COc1cccc(N2CCN(c3ncnc4c3[nH]c3ccc(F)cc34)C[C@@H]2C)c1
active: EKVX NSCLC -0.593% | SN12C renal -28.2% | UO-31 renal -98.8% | TK-10 renal -31.6% | ACHN renal -12.9% | CAKI-1 renal -28.6% | A498 renal -23.1% | CCRF-CEM leukemia -16.1% | MOLT-4 leukemia -42% | SR leukemia -22.8%

CCCC(=O)NC(c1ccc2c(c1)OC(F)(F)O2)c1cc(C)c2cccnc2c1O (stereo not given)
inactive: EKVX NSCLC 23.1% | SN12C renal 19.4% | TK-10 renal 54.8% | CAKI-1 renal 12.8% | MOLT-4 leukemia 15.3% | SR leukemia 13%
active: UO-31 renal 6.46% | ACHN renal 6.71% | A498 renal 6.01% | CCRF-CEM leukemia 9.16%

O=C(CSc1nccc(=O)[nH]1)Nc1ccc(-c2nc3ccccc3[nH]2)cc1
inactive: EKVX NSCLC 111% | SN12C renal 103% | UO-31 renal 108% | TK-10 renal 116% | ACHN renal 101% | CAKI-1 renal 112% | A498 renal 116% | CCRF-CEM leukemia 101% | MOLT-4 leukemia 111% | SR leukemia 117%

CCOC(=O)c1csc(NC(=O)CSc2nc3sc4c(c3c(=O)n2-c2ccc(Cl)cc2)CCCC4)n1
inactive: EKVX NSCLC 90.6% | SN12C renal 94.9% | UO-31 renal 77.2% | TK-10 renal 125% | ACHN renal 102% | CAKI-1 renal 92% | A498 renal 88.1% | CCRF-CEM leukemia 100% | MOLT-4 leukemia 81.1% | SR leukemia 95.9%

Fc1ccc(-c2nc(C(Cl)Cl)nc3cc(-c4ccccc4)nn23)cc1
active: EKVX NSCLC 0.294% | ACHN renal -52.3% | CAKI-1 renal -21.4% | A498 renal -42.7% | MOLT-4 leukemia 6.63% | SR leukemia 0.553%
inactive: SN12C renal 42.5% | UO-31 renal 40.9% | TK-10 renal 30.3% | CCRF-CEM leukemia 29.9%

O=C(CSc1nc2sc3c(c2c(=O)n1-c1ccc(Cl)cc1)CCCC3)NNC(=O)Nc1ccc(Cl)c(C(F)(F)F)c1
inactive: EKVX NSCLC 41% | SN12C renal 32.3% | UO-31 renal 30.4% | TK-10 renal 38.3% | ACHN renal 13.3% | CAKI-1 renal 34.6% | CCRF-CEM leukemia 13.5%
active: A498 renal -15.5% | MOLT-4 leukemia 6.67% | SR leukemia 8.77%

CSc1ccc2c(c1)N(C(=O)/C(C#N)=C/c1c[nH]c3ccccc13)c1ccccc1S2
inactive: EKVX NSCLC 34.8% | SN12C renal 33.9% | UO-31 renal 50.4% | TK-10 renal 71.3% | ACHN renal 39.9% | CAKI-1 renal 38.5% | A498 renal 10.8% | CCRF-CEM leukemia 19% | MOLT-4 leukemia 30.5% | SR leukemia 34.4%

COc1ccc([C@@H]2c3[nH]c4ccccc4c3CC3C(=O)N(C4CCN(Cc5c(F)cccc5F)CC4)CC(=O)N32)c(OC)c1 (stereo not given in full)
inactive: EKVX NSCLC 51.9% [5.26 µM] | SN12C renal 67.5% [5.26 µM] | UO-31 renal 39.7% [5.26 µM] | TK-10 renal 63.5% [5.26 µM] | ACHN renal 47.6% [5.26 µM] | CAKI-1 renal 40.4% [5.26 µM] | A498 renal 29.4% [5.26 µM] | CCRF-CEM leukemia 58.1% [5.26 µM] | MOLT-4 leukemia 49% [5.26 µM] | SR leukemia 79.4% [5.26 µM]

COc1cccc(NC2=CC(=O)C(C)=C(C)C2=O)c1
inactive: EKVX NSCLC 36.7% | SN12C renal 80.5% | UO-31 renal 86% | TK-10 renal 135% | ACHN renal 70.9% | CAKI-1 renal 93% | A498 renal 67.2% | CCRF-CEM leukemia 15.8% | MOLT-4 leukemia 17.9% | SR leukemia 23.2%

O=C1c2c(c3c4cc(Br)ccc4[nH]c3c3ccc4ccccc4c23)C(=O)N1CCO
active: SR leukemia -6.75%
inactive: EKVX NSCLC 100% | SN12C renal 89.5% | UO-31 renal 78% | TK-10 renal 160% | ACHN renal 73.7% | CAKI-1 renal 69.6% | A498 renal 90.6% | CCRF-CEM leukemia 64.6% | MOLT-4 leukemia 70.5%

COc1ccccc1C(=O)CSc1nc(Nc2ccc(S(N)(=O)=O)cc2)c2ccccc2n1
inactive: EKVX NSCLC 92.6% | SN12C renal 81.1% | UO-31 renal 90.6% | TK-10 renal 116% | ACHN renal 92.1% | CAKI-1 renal 91.1% | A498 renal 99.8% | CCRF-CEM leukemia 87.3% | MOLT-4 leukemia 93% | SR leukemia 64.3%

COc1cc(-c2nc3ccc(-c4nnc(SCC(=O)Nc5ccc(C(C)=O)cc5)o4)cc3[nH]2)cc(OC)c1OC
inactive: EKVX NSCLC 94% | SN12C renal 92.8% | UO-31 renal 85.2% | TK-10 renal 121% | ACHN renal 98.9% | CAKI-1 renal 92.7% | A498 renal 95.4% | CCRF-CEM leukemia 104% | MOLT-4 leukemia 110% | SR leukemia 96.5%

CCOC(=O)c1sc(NCC(=O)Nc2cccc([N+](=O)[O-])c2)c(C(=O)OCC)c1C
inactive: SR leukemia 19.3%
active: EKVX NSCLC -22.3% | SN12C renal -11.5% | UO-31 renal -64.6% | TK-10 renal -12.2% | ACHN renal -62.4% | CAKI-1 renal -17.5% | A498 renal -38% | CCRF-CEM leukemia 7.16% | MOLT-4 leukemia 6.63%

Nc1c(C(=O)Nc2ccc(Cl)cc2)sc2nc(-c3cnccn3)cc(-c3cccs3)c12
active: CAKI-1 renal -6.36%
inactive: EKVX NSCLC 71.7% | SN12C renal 66.6% | UO-31 renal 67.7% | TK-10 renal 118% | ACHN renal 17% | A498 renal 82.3% | CCRF-CEM leukemia 88.6% | MOLT-4 leukemia 70.1% | SR leukemia 40.7%

Cc1sc2c(c1C)c(=O)nc1c(-c3nc(-c4ccc(F)cc4)no3)n[nH]n12
inactive: EKVX NSCLC 95.2% | SN12C renal 98.2% | UO-31 renal 88.1% | TK-10 renal 122% | ACHN renal 96.5% | CAKI-1 renal 92.8% | A498 renal 98.6% | CCRF-CEM leukemia 104% | MOLT-4 leukemia 104% | SR leukemia 97.6%

Cc1ccc(CNS(=O)(=O)/N=C2\NC(=O)NC2=C(Cl)Cl)cc1
inactive: EKVX NSCLC 95.6% | SN12C renal 26.4% | UO-31 renal 84.7% | TK-10 renal 48.8% | ACHN renal 73% | CAKI-1 renal 94.6% | A498 renal 56.7% | CCRF-CEM leukemia 16.1% | MOLT-4 leukemia 21% | SR leukemia 69.5%

CO/N=C1\CCc2c(sc(NC(=O)c3cccc(C(F)(F)F)c3)c2C(N)=O)C1
active: UO-31 renal -16.4% | TK-10 renal -17.1% | ACHN renal -23.7% | A498 renal -43.3%
inactive: EKVX NSCLC 30.7% | SN12C renal 15.6% | CAKI-1 renal 11.3% | CCRF-CEM leukemia 67.9% | MOLT-4 leukemia 84.1% | SR leukemia 37.1%

Cc1sc2nc(NCc3ccccc3Cl)[nH]c(=O)c2c1C
inactive: EKVX NSCLC 98.1% | SN12C renal 93.8% | UO-31 renal 94.5% | TK-10 renal 112% | ACHN renal 94.8% | CAKI-1 renal 87.2% | A498 renal 81.3% | CCRF-CEM leukemia 65.3% | MOLT-4 leukemia 69.7% | SR leukemia 50.2%

CCN1C(=S)N(c2ccccc2)C2NC(=O)N(/N=C/C=C/c3ccccc3OC)C21 (stereo not given)
inactive: EKVX NSCLC 89.7% | SN12C renal 87.5% | UO-31 renal 90.4% | TK-10 renal 105% | ACHN renal 80.1% | CAKI-1 renal 72.6% | A498 renal 95% | CCRF-CEM leukemia 92.3% | MOLT-4 leukemia 101% | SR leukemia 40.9%

CC(C)(C)Nc1nc2c(OCCc3ccccc3)cccn2c1-c1ccc(O)cc1
inactive: EKVX NSCLC 38.9% | SN12C renal 64.3% | UO-31 renal 57.3% | TK-10 renal 113% | ACHN renal 65.1% | CAKI-1 renal 80.1% | A498 renal 103% | CCRF-CEM leukemia 38.5% | MOLT-4 leukemia 22.7% | SR leukemia 32.5%

Cn1cc(-c2cc(N)n3nc(-c4cn(C)c5ccc(Cl)cc45)cc3n2)c2cc(Cl)ccc21
active: SR leukemia 5.66%
inactive: EKVX NSCLC 94.9% | SN12C renal 85% | UO-31 renal 100% | TK-10 renal 116% | ACHN renal 102% | CAKI-1 renal 83.2% | A498 renal 73.1% | CCRF-CEM leukemia 24.8% | MOLT-4 leukemia 51%
